Measurements published in PubChem BioAssay (EPA / NIEHS).
The source made the active and inactive calls. Rule for the calls: active = hit-call score of the fitted dose curve at least 0.9, where 1 is the maximum; inactive = score below 0.9.

Experiments:
[1] = read-out: Cyclin D1 (CCND1), CCND1 (gene 595); test: LTEA_HepaRG_CCND1: Life Technologies and Expression Analysis (LTEA) Assay for Cyclin D1 (CCND1) using HepaRG (AID 2283451); conditions: mRNA level, 48 h; actives raise or lower the signal
Outline: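 HepaRG plated 48 h, medium switched to serum-free induction medium, chemicals added in duplicate (top 100 uM, half-log steps, 0.5% DMSO) for 48 h, cells lysed, RNA measured by TaqMan qRT-PCR.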

[2] = read-out: catalase (CAT), CAT (gene 847); test: LTEA_HepaRG_CAT: Life Technologies and Expression Analysis (LTEA) Assay for catalase (CAT) using HepaRG (AID 2283452); conditions: mRNA level, 48 h; actives raise or lower the signal
Outline: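 Differentiated HepaRG cells in serum-free induction medium were dosed 48 h in duplicate, eight half-log concentrations from 100 uM in 0.5% DMSO. Transcript measured by TaqMan qRT-PCR, normalised to ACTB/GAPDH/POLR2A, fitted bidirectionally against DMSO.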

[3] = read-out: flavin-containing dimethylaniline monooxygenases 3 (FMO3), FMO3 (gene 2328); test: LTEA_HepaRG_FMO3: Life Technologies and Expression Analysis (LTEA) Assay for flavin-containing dimethylaniline monooxygenases 3 (FMO3) using HepaRG (AID 2283453); conditions: mRNA level, 48 h; actives raise or lower the signal
Outline: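 FMO3 transcript quantified by TaqMan qRT-PCR against three housekeeping genes after 48 h chemical exposure of HepaRG cells. Eight-point half-log series, top 100 uM, 0.5% DMSO vehicle; phenobarbital 1mM induction control; up- or down-regulation fitted.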

[4] = read-out: Cytochrome P450 (CYP1A1), CYP1A1 (gene 1543); test: LTEA_HepaRG_CYP1A1: Life Technologies and Expression Analysis (LTEA) Assay for Cytochrome P450 (CYP1A1) using HepaRG (AID 2283454); conditions: mRNA level, 48 h; actives raise or lower the signal
Outline: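 HepaRG, 48 h post-plating switched to serum-free induction medium; 8-pt conc-response (top 100 uM, half-log, 0.5% DMSO), duplicates, 48 h. Lysis in RLT, TaqMan qRT-PCR for CYP1A1; gain or loss vs DMSO.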

[5] = read-out: CFLAR gene, CFLAR (gene 8837); test: LTEA_HepaRG_CFLAR: Life Technologies and Expression Analysis (LTEA) Assay for CFLAR gene using HepaRG (AID 2283455); conditions: mRNA level, 48 h; actives raise or lower the signal
Outline: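 Gain- or loss-of-signal changes in CFLAR transcript were fitted bidirectionally relative to 0.5% DMSO. Cells (HepaRG, duplicate wells) were dosed for 48 h across eight half-log concentrations topping at 100 uM; quantitation by TaqMan qRT-PCR.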

[6] = read-out: Forkhead box O1 (FOXO1), FOXO1 (gene 2308); test: LTEA_HepaRG_FOXO1: Life Technologies and Expression Analysis (LTEA) Assay for Forkhead box O1 (FOXO1) using HepaRG (AID 2283456); conditions: mRNA level, 48 h; actives raise or lower the signal
Outline: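 Using one lot of HepaRG hepatic cells kept in 0.5% DMSO, the team applied test chemicals in duplicate, half-log dilutions from 100 uM, for 48 h. Expression, normalised to ACTB/GAPDH/POLR2A, was compared with vehicle in either direction.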

[7] = read-out: growth arrest and DNA damage 45 (GADD45A), GADD45A (gene 1647); test: LTEA_HepaRG_GADD45A: Life Technologies and Expression Analysis (LTEA) Assay for growth arrest and DNA damage 45 (GADD45A) using HepaRG (AID 2283458); conditions: mRNA level, 48 h; actives raise or lower the signal
Outline: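 GADD45A expression was measured by TaqMan qRT-PCR against three housekeeping genes (ACTB, GAPDH, POLR2A) after 48 h treatment of HepaRG cells. Eight-point half-log series up to 100 uM in 0.5% DMSO, run in duplicate.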

[8] = read-out: Forkhead box O3 (FOXO3), FOXO3 (gene 2309); test: LTEA_HepaRG_FOXO3: Life Technologies and Expression Analysis (LTEA) Assay for Forkhead box O3 (FOXO3) using HepaRG (AID 2283459); conditions: mRNA level, 48 h; actives raise or lower the signal
Outline: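 Gene-expression endpoint: FOXO3 transcript level by qRT-PCR in HepaRG cultures treated 48 h with chemicals up to 100 uM (half-log, 0.5% DMSO vehicle).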

[9] = read-out: ABC Transporter (ABCB1), ABCB1 (gene 5243); test: LTEA_HepaRG_ABCB1: Life Technologies and Expression Analysis (LTEA) Assay for ABC Transporter (ABCB1) using HepaRG (AID 2283460); conditions: mRNA level, 48 h; actives raise or lower the signal
Outline: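 Human liver HepaRG line treated 48 h with up to 100 uM compound (eight half-log points, 0.5% DMSO); ABCB1 mRNA change fitted bidirectionally against DMSO controls.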

[10] = read-out: growth arrest and DNA damage 45 (GADD45B), GADD45B (gene 4616); test: LTEA_HepaRG_GADD45B: Life Technologies and Expression Analysis (LTEA) Assay for growth arrest and DNA damage 45 (GADD45B) using HepaRG (AID 2283461); conditions: mRNA level, 48 h; actives raise or lower the signal
Outline: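 HepaRG, ~100,000 cells/well, 48 h plating; serum-free induction medium; cpd 100 uM top, half-log x8, 0.5% DMSO, duplicate, 48 h; lysis in RLT, RNA isolation, qRT-PCR; norm ACTB/GAPDH/POLR2A; bidirectional fit vs DMSO.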

[11] = read-out: ABC Transporter (ABCC3), ABCC3 (gene 8714); test: LTEA_HepaRG_ABCC3: Life Technologies and Expression Analysis (LTEA) Assay for ABC Transporter (ABCC3) using HepaRG (AID 2283462); conditions: mRNA level, 48 h; actives raise or lower the signal
Outline: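 Human HepaRG, 48 h dosing, 8-pt half-log series from 100 uM, 0.5% DMSO vehicle, duplicates. ABCC3 mRNA by TaqMan qRT-PCR, housekeeping-normalized; bidirectional curve fit vs DMSO.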

[12] = read-out: ABC Transporter (ABCB11), ABCB11 (gene 8647); test: LTEA_HepaRG_ABCB11: Life Technologies and Expression Analysis (LTEA) Assay for ABC Transporter (ABCB11) using HepaRG (AID 2283463); conditions: mRNA level, 48 h; actives raise or lower the signal
Outline: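 Using HepaRG cultures held in 0.5% DMSO, chemicals were tested at half-log dilutions from 100 uM for 48 h. Induction or suppression of ABCB11 mRNA, normalized to ACTB, GAPDH and POLR2A, was fitted bidirectionally against vehicle.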

[13] = read-out: ABC Transporter (ABCC2), ABCC2 (gene 1244); test: LTEA_HepaRG_ABCC2: Life Technologies and Expression Analysis (LTEA) Assay for ABC Transporter (ABCC2) using HepaRG (AID 2283464); conditions: mRNA level, 48 h; actives raise or lower the signal
Outline: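 HepaRG, 48 h post-plating; serum-free induction medium; cpd 8-pt, 100 uM top, half-log, 0.5% DMSO, duplicate, 48 h. Readout: ABCC2 mRNA by qRT-PCR, norm. ACTB/GAPDH/POLR2A. Bidirectional fit vs DMSO baseline.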

[14] = read-out: Broad substrate specificity ATP-binding cassette transporter ABCG2 (Homo sapiens) (UniProt Q9UNQ0); test: LTEA_HepaRG_ABCG2: Life Technologies and Expression Analysis (LTEA) Assay for ABC Transporter (ABCG2) using HepaRG (AID 2283465); conditions: mRNA level, 48 h; actives raise or lower the signal
Outline: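 Gene expression of ABCG2 in HepaRG liver cells is quantified by qRT-PCR following 48 h exposure across an eight-point series topping at 100 uM. Values come from bidirectional fitting relative to DMSO vehicle.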

[15] = read-out: ATP-citrate lyase (ACLY), ACLY (gene 47); test: LTEA_HepaRG_ACLY: Life Technologies and Expression Analysis (LTEA) Assay for ATP-citrate lyase (ACLY) using HepaRG (AID 2283466); conditions: mRNA level, 48 h; actives raise or lower the signal
Outline: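 ACLY expression changes in human HepaRG liver cells are quantified by qRT-PCR after 48 h exposure to test chemicals (maximum 100 uM, half-log steps). Values are fitted in both directions relative to 0.5% DMSO vehicle.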

[16] = read-out: Peroxisomal acyl-coenzyme A oxidase 1 (ACOX1) gene, ACOX1 (gene 51); test: LTEA_HepaRG_ACOX1: Life Technologies and Expression Analysis (LTEA) Assay for Peroxisomal acyl-coenzyme A oxidase 1 (ACOX1) gene using HepaRG (AID 2283467); conditions: mRNA level, 48 h; actives raise or lower the signal
Outline: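 Human HepaRG hepatic cultures, 48 h treatment with test chemicals up to 100 uM. ACOX1 expression read by qRT-PCR relative to 0.5% DMSO vehicle.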

[17] = read-out: Alkaline Phosphatase, Placental (ALPP) gene, ALPP (gene 250); test: LTEA_HepaRG_ALPP: Life Technologies and Expression Analysis (LTEA) Assay for Alkaline Phosphatase, Placental (ALPP) gene using HepaRG (AID 2283468); conditions: mRNA level, 48 h; actives raise or lower the signal
Outline: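 HepaRG, 48 h plating then 48 h dosing, serum-free induction medium, 0.5% DMSO. 8 conc, half-log, max 100 uM, duplicates. Endpoint: ALPP transcript by qRT-PCR, housekeeping-normalized; gain or loss fitted vs DMSO.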

[18] = read-out: Bcl-2 (BAD) gene, BAD (gene 572); test: LTEA_HepaRG_BAD: Life Technologies and Expression Analysis (LTEA) Assay for Bcl-2 (BAD) gene using HepaRG (AID 2283469); conditions: mRNA level, 48 h; actives raise or lower the signal
Outline: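 Activity values reflect up- or down-regulation of BAD mRNA in human HepaRG hepatic cells treated 48 h in serum-free medium, with eight-point half-log dosing capped at 100 uM and 0.5% DMSO vehicle.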

[19] = read-out: Bcl-2 (BAX) gene, BAX (gene 581); test: LTEA_HepaRG_BAX: Life Technologies and Expression Analysis (LTEA) Assay for Bcl-2 (BAX) gene using HepaRG (AID 2283470); conditions: mRNA level, 48 h; actives raise or lower the signal
Outline: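 Gene expression measured by Fluidigm qRT-PCR with three housekeeping genes for normalisation. HepaRG cells, plated 48 h beforehand, treated 48 h at up to 100 uM (8-point, half-log) in 0.5% DMSO. Bidirectional fitting versus DMSO.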

[20] = CEETOX_H295R_TESTO: CeeTox H295R High-throughput Steroidogenesis Assay for Testosterone (TESTO) (AID 2283457); conditions: actives raise or lower the signal;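 for AC50: cells exposed to chemicals for 48 h before medium collection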
Outline: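 H295R, passage ≤10, 48 h dosing; media extracted with MTBE → HPLC-MS/MS for testosterone; 7-pt standard curve sets LLOQ/ULOQ; bidirectional fit vs DMSO; MTT viability same wells.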

Measured: AC50

Sequence of Broad substrate specificity ATP-binding cassette transporter ABCG2 (Homo sapiens) (Q9UNQ0 whole entry, looked up): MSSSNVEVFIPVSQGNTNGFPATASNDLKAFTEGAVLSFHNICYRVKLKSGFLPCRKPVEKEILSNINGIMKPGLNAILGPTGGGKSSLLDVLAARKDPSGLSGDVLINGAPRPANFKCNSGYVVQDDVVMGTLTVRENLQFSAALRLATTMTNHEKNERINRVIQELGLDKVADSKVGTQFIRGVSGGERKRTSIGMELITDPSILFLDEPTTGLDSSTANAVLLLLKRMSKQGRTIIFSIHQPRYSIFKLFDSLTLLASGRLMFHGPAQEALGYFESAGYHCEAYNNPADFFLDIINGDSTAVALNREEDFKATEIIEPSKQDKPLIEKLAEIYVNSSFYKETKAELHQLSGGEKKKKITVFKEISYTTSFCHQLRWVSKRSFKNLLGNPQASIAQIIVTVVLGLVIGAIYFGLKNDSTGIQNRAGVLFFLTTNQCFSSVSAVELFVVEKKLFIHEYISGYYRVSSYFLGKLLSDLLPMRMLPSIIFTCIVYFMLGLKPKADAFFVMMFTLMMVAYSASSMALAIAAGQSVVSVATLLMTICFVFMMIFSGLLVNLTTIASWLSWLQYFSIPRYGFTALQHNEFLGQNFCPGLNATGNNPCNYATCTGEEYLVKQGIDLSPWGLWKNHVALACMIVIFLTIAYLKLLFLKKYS

CC(O)CC(C)(C)O (stereo unspecified)
inactive: [1] | [2] | [3] | [4] | [5] | [6] | [7] | [8] | [9] | [10] | [11] | [12] | [13] | [14] | [15] | [16] | [17] | [18] | [19]

OCCO
inactive: [1] | [2] | [3] | [4] | [5] | [6] | [7] | [9] | [10] | [11] | [12] | [13] | [14] | [15] | [16] | [17] | [18] | [19]
active: [8] 12.7 µM

Oc1ccc2ccccc2c1
active: [4] 66.8 µM | [20] 82.4 µM
inactive: [1] | [2] | [3] | [5] | [6] | [7] | [8] | [9] | [10] | [11] | [12] | [13] | [14] | [15] | [16] | [17] | [18] | [19]

O=C1O[C@H]([C@@H](O)CO)C(O)=C1O
inactive: [1] | [2] | [3] | [5] | [6] | [7] | [8] | [9] | [10] | [11] | [12] | [13] | [14] | [15] | [16] | [17] | [18] | [19]
active: [4] 61.8 µM

O=c1[nH]sc2ccccc12
inactive: [1] | [2] | [3] | [5] | [6] | [7] | [8] | [9] | [10] | [11] | [12] | [13] | [14] | [15] | [16] | [17] | [18] | [19]
active: [4] 64.5 µM

CCCCOC(=O)c1ccc(O)cc1
inactive: [1] | [2] | [3] | [4] | [5] | [6] | [20] | [7] | [8] | [9] | [10] | [11] | [12] | [13] | [14] | [15] | [16] | [17] | [18] | [19]
